USP30 inh: human USP30 deubiquitinase inhibition. Q70CQ3. purified USP30, Ub-rhodamine cleavage fluorescence. inhibition, % at 25 µM. 47,000 compounds, 5.3% hits. AID 1645860
USP10 inh: human USP10 deubiquitinase inhibition | Q14694 | purified USP10, Ub-rhodamine fluorescence, 60 min | inhibition, % at 20 µM | 47,000 compounds, 1.1% hits | AID 1645856
USP8 block: blocks human USP8 ubiquitin-rhodamine cleavage. purified USP8, Ub-rhodamine cleavage fluorescence, 30 min. inhibition, % at 20 µM. 47,000 compounds, 4.2% hits. AID 1645853
USP17 inh: human USP17-like deubiquitinase inhibition | purified USP17, Ub-rhodamine cleavage fluorescence, 3 h | inhibition, % at 50 µM | 47,000 compounds, 6.5% hits
UCHL1 inh: inhibitors of human UCHL1 deubiquitinase. 47,000 compounds, 0.2% hits. AID 1645859. inhibition, % at 20 µM. P09936. purified UCHL1, Ub-rhodamine cleavage fluorescence
USP7 inh: blocks human USP7 ubiquitin-rhodamine cleavage | inhibition, % at 20 µM | purified USP7, Ub-rhodamine cleavage fluorescence | AID 1645854 | Q93009 | 47,000 compounds, 0.3% hits
The depositor's hits bear a star; i = inactive; . = no result shown. Hits are enriched below; roughly 12% of the tested compounds scored in any of these assays. Rule as the data show it: active = inhibition above about 30%; inactive = the rest.

SMILES	USP30 inh	USP10 inh	USP8 block	USP17 inh	UCHL1 inh	USP7 inh
O=C(COc1ccc2c(-c3ccccc3)cc(=O)oc2c1)Nc1cccnc1	68.1*	-1.3	28.0	20.1	0.7	9.5
COc1ccc(-c2[nH]c3ccccc3c2CCC(=O)N2CCOCC2)cc1	-42.0	-4.9	-16.6	-4.4	-1.2	0.4
O=C1CN(C(=O)CC2CCCCC2)C(c2ccccc2)c2cc(Br)ccc2N1 (centres undefined)	40.7*	9.3	20.6	12.1	7.9	-10.9
CCOc1ccc(S(=O)(=O)n2cc3c(=O)n(C)c(=O)n(C)c3n2)cc1	8.6	-0.1	1.8	32.8*	-3.6	-2.1
CCCc1cc(=O)oc2cc(OCC(=O)NCC(=O)N3CCC4(O)CCCCC4C3)ccc12 (centres undefined)	1.6	0.5	-1.4	-0.1	-0.5	-3.8
COc1ccc(OC)c(NC(=O)C2c3ccccc3C(=O)N(C3CCCC3)C2c2cccs2)c1 (centres undefined)	4.4	6.1	-0.3	-1.5	4.5	5.6
COc1ccc2nc(NC(=O)C(CC(C)C)NS(=O)(=O)c3ccc4c(c3)CCN4C(C)=O)sc2c1 (centres undefined)	5.1	-0.4	13.1	73.7*	2.6	0.7
COc1ccccc1NC(=O)C1CN(c2nc3ccccc3s2)C1	.	0.9	-3.3	38.4*	0.8	-7.6
Cc1ccc2c(c1)OCC(=O)N2Cc1nc(-c2ccccc2)no1	26.5	-0.3	-1.6	44.6*	2.6	5.0
Cc1cc(-c2ncc(C)[nH]2)nc(C2CCN(S(C)(=O)=O)CC2)n1	-0.6	0.3	-71.4	-13.8	0.0	2.2
Cc1ccc(Cn2c(=O)c3ccccc3n3c(CCC(=O)NCCN4CCOCC4)nnc23)cc1	13.0	0.2	-4.1	0.1	4.2	-25.3
COc1ccc2ncc(S(=O)(=O)c3ccc(C)cc3)c(Nc3ccc(C)cc3)c2c1	12.3	3.0	11.7	8.9	6.9	9.7
CCOC(=O)N1CCC(NC(=O)c2cn(-c3ccccc3Cl)nn2)CC1	-4.7	3.0	1.9	-6.6	-2.8	0.3
C=C1CC[C@H]2[C@@](C)(COC(C)=O)CCC[C@]2(C)[C@H]1CC/C(C)=C/COC(C)=O	24.8	8.6	4.5	20.1	3.1	11.7
CC1(C)Cc2c(c(N3CCOCC3)nc3sc4c(SCC(=O)O)ncnc4c23)CO1	-10.0	-0.5	-49.2	-4.1	1.4	1.1
O=C(Nc1cc(C(F)(F)F)cc(C(F)(F)F)c1)c1c(F)cccc1Cl	32.7*	15.6	21.0	17.2	14.2	11.6
O=C(Nc1nc2c(s1)CCC2C(=O)Nc1ccc2c(c1)OCO2)c1ccccc1 (centres undefined)	-13.9	9.1	38.3*	24.7	1.6	0.3
O=C(Nc1cccc(-c2nc3ncccc3o2)c1)c1ccc([N+](=O)[O-])cc1	6.1	3.5	19.5	20.0	-1.6	5.8
O=C(Cc1cccnc1)N[C@@H]1CC[C@@H](Oc2ccccc2)[C@@H](O)[C@@H]1O	17.6	2.9	72.8*	30.5*	5.4	6.1
CC(C)Cn1cnc2c1c(=O)n(CC(=O)NCCc1ccc(F)cc1)c(=O)n2Cc1ccccc1	43.2*	0.2	7.4	24.3	2.8	-12.2
O=C(Nc1ccc(OCc2ccccc2)cc1)c1c(F)cccc1Cl	25.1	10.0	-26.5	-1.1	1.9	7.4
O=C(Cn1c(=O)c2c(ncn2C2CCCC2)n(Cc2ccccc2)c1=O)NCC1CCCO1 (centres undefined)	-27.7	-4.8	-13.2	-4.1	-2.6	-2.4
CC(Nc1ncnc2c1sc1nc(N3CCOCC3)c3c(c12)CCC3)c1ccccc1 (centres undefined)	-9.1	-0.9	1.5	50.6*	1.3	1.4
CC1CCCN(C(=O)c2cn(-c3ccc(S(=O)(=O)N4CCCC(C)C4)cn3)cn2)C1 (centres undefined)	38.4*	1.1	11.1	5.8	3.2	7.2
O=C(Nc1ccc(Cn2cnc(-c3nc(-c4ccccc4)no3)c2)cc1)c1ccccc1F	31.5*	21.4	46.8*	.	11.2	16.5
COC(=O)c1ccc(C2c3[nH]c4ccccc4c3C[C@@H]3C(=O)N(c4ccc5c(c4)OCCO5)C(=O)N23)cc1 (some centres undefined)	9.9	47.7*	5.1	5.5	0.6	8.1
Cc1ccc(C)c(C(=O)Cn2c(=O)c3c(ncn3CCC(C)C)n(Cc3ccccc3)c2=O)c1	-43.3	-1.9	0.6	-12.8	2.6	-7.0
O=C(NCc1ccncc1)c1ccc(Cn2cnc3ccccc3c2=O)o1	-10.0	0.6	5.5	-0.9	0.4	0.3
